# Results as given in PubChem BioAssay (Tox21).
# Records with an inconclusive call do not appear. Values without a mark were called inactive. Calls of active or inactive are those of the source. Calls come from the whole dose curve; as a rule, active = well fitted cell-killing curve with a large enough effect in the repeat runs; inconclusive = weak or mixed curves, or effect the other way; inactive = flat fitted curve, though single readings scatter.
# Assay: qHTS assay to identify small molecule antagonists of the estrogen receptor alpha (ER-alpha) signaling pathway using the BG1 cell line in the presence of 0.1 nM 17-beta-estradiol - cell viability counter screen (AID 1259241); note: nearly all actives have a fitted effect of over 40% in size
# Settings: VM7Luc4E2 (BG1) viability, CellTiter-Fluor protease, 22 h, 0.1 nM estradiol agonist added; series mostly up to 92.4 µM; activity change, negative = cytotoxicity: at the top concentration
# From the text: National Center for Advancing Translational Sciences [NCATS]
# NIH Chemical Genomics Center [NCGC]
# U.S. Environmental Protection Agency [EPA]
# National Institutes of Environmental Health Sciences [NIEHS]
# National Toxicology Program [NTP]
# U.S. Food and Drug Administration [FDA]
# Estrogen receptor (ER), a member of the nuclear hormone receptor plays an important role in development, metabolic homeostasis and reproduction. Two subtypes of ER, ER-alpha and ER-beta, have similar expression patterns with some uniqueness in both types. Endocrine disrupting chemicals (EDCs) and their interactions with steroid hormone receptors like ER causes disruption of normal endocrine function. Therefore, it is important to understand the effect of environmental chemicals in ER signaling pathway. For identifying ER antagonists, VM7Luc4E2 cell line was used to screen against Tox21 compound libraries.
# VM7Luc4E2 cell line (provided by Denison MS, University of California) endogenously express full-length ER-alpha and is stably transfected with a plasmid containing four estrogen responsive elements (ERE) upstream of a luciferase reporter gene. The current screening for identification of ER-alpha inhibitors against Tox21 compound libraries used lower concentration (0.1 nM) of 17beta-Estradiol as a stimulator. The cytotoxicity of the Tox21 compound libraries against VM7Luc4E2 cell line was tested by measuring live-cell protease activity using CellTiter-Fluor assay in the same wells.
# Tox21 Assay Protocol Summary:
# VM7Luc4E2 cells were cultured in phenol red free assay medium containing 10% charcoal stripped FBS for 5 days prior to the assay. The cells were dispensed at 4,000 cells/well in 4 uL of assay medium into white wall/solid-bottom 1536-well plates (Corning Life Sciences, Corning, NY) using a Multidrop Combi (ThermoFisher Scientific, Waltham, MA) dispenser. After the assay plates were incubated at 37C and 5% CO2 for 24 hr, 23 nL of compounds dissolved in DMSO, positive controls or DMSO only was transferred to the assay plates by a Pintool station (Kalypsys, San Diego, CA). The transfer of compounds was followed by the addition of 1 uL of 0.1 nM (final concentration) agonist (17beta-Estradiol)/assay medium using a Flying Reagent Dispenser (FRD, Aurora Discovery, San Diego, CA). The plates were incubated at 37C and 5% CO2 for 22 hr. For cytotoxicity assay, 1 uL of CellTiter-Fluor reagent (Promega Corporation, Madison, WI) was added to each well using the FRD and after 30 min incubation at 37C and 5% CO2, The fluorescence intensity was measured using ViewLux plate reader (PerkinElmer, Shelton, CT).
# % is set by controls: 0 for no effect and ±100 for the full control effect.
Structure (SMILES),"activity change, negative = cytotoxicity",Potency
C[N+](C)(C)CCCl,-2.09%,
COC(=O)c1cncn1C(C)c1ccccc1 (stereo not given),2.81% [at 42.5 µM],
ClCc1ccccc1,-12.5%,
Cc1ccccc1CCl,0.727%,
CCOP(=O)(OCC)SCCSCC,,inactive
CCCCCCC#N,0.961%,
CC/C(=N\OC/C=C/Cl)C1=C(O)CC(C2CCOCC2)CC1=O (stereo not given),4.75%,
Clc1cccc(SC2CCNCC2)n1,-9.04% [at 42.5 µM],
C=CC(=O)OC,-2.8%,
CC(=O)CCC(C)=O,-14.7%,
CCC(Br)(CC)C(=O)NC(N)=O,-4.03%,
CCCCCCCCCC(=O)O[C@H]1CC[C@H]2[C@@H]3CCC4=CC(=O)CC[C@@H]4[C@H]3CC[C@]12C,2.63% [at 42.5 µM],
ClCCCCBr,6.64%,
CCCN(CC1CC1)c1c([N+](=O)[O-])cc(C(F)(F)F)cc1[N+](=O)[O-],5.31%,
CCOP(O)OCC,1.04%,
N#CCc1ccccc1,18.8%,
C=CC(=O)OCC(C)C,0.778%,
CC(=O)C(C)(C)C,0%,
COC(=O)C(Br)CBr (stereo not given),2.28%,
CC(Cl)Cl,17.1%,

Structure (SMILES),"activity change, negative = cytotoxicity",Potency
O=C1CN=C(c2ccccc2)c2cc(Cl)ccc2N1CC1CC1,-0.886%,
O=C(C(Cl)(Cl)Cl)C(Cl)(Cl)Cl,5.95%,
CC(C)(Cl)[N+](=O)[O-],0%,
NNC(=O)c1cccnc1,-21.6%,
NCC(CC(=O)O)c1ccc(Cl)cc1 (stereo not given),0.211% [at 0.349 µM],
C/C=C/C=O,-21.1%,
CN1C(=O)NC(=O)C(C)(C2=CCCCC2)C1=O (stereo not given),6.8% [at 42.5 µM],
CN1[C@@H]2CC[C@H]1CC(OC(=O)c1cc(Cl)cc(Cl)c1)C2 (stereo not given in full),3.44% [at 42.5 µM],
BrCCCCBr,6.82%,
O=NN1CCNCC1,0.764%,
CCCCCC[N+](=O)[O-],8.7%,
C=CCN1CC[C@]23c4c5ccc(O)c4O[C@H]2C(=O)CC[C@@]3(O)[C@H]1C5,0.405% [at 42.5 µM],
ClP(Cl)(Cl)(Cl)Cl,5.43%,
COCC(C)N(C(=O)CCl)c1c(C)csc1C (stereo not given),-10.5%,
NC(=O)C(Cl)(Cl)Cl,10.4%,
CNP(=O)(OC)Oc1ccc(C(C)(C)C)cc1Cl (stereo not given),4.46%,
CCCCC(CC)COP(=O)(Oc1ccccc1)Oc1ccccc1 (stereo not given),2.32%,
CCCN(CCC)c1c([N+](=O)[O-])cc(S(C)(=O)=O)cc1[N+](=O)[O-],-16.1%,
Cc1ccc(N)cc1C,0%,
C=CC(=O)OC(C)(C)C,9.53%,
